# Data published in the supplement of paper PMC8728848.
# Many of the other results were omitted from the sample, so the strongest signals are more common in it than they were.
# What was measured:
# Assay in all cases: glycan array binding signal (z-score within array); higher = stronger binding
# Settings in all cases: glycan notation: IUPAC condensed, linker removed
# [1] = molecular target: Fuc(a1-2)Gal(b1-3)GalNAc(a1-3)[Fuc(a1-2)]Gal(b1-4)GlcNAc
# Outline: (§1)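 Glycan array data were curated from 3228 arrays in the Consortium for Functional Glycomics database and kept only where the protein sequence was available. Glycan names were converted to IUPAC-condensed notation, and columns mapping to the same glycan were averaged. The binding signal is a within-array Z-score, averaged across arrays of the same protein sequence at different concentrations or buffers and across linkers. Negative Z-scores can be read as non-binding.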
# [2] = molecular target: Fuc(a1-2)Gal(b1-3)GalNAc(b1-3)Gal(a1-4)Gal(b1-4)Glc
# Outline: as §1
# [3] = molecular target: Fuc(a1-2)Gal(b1-3)GlcNAc(b1-2)Man(a1-3)[Fuc(a1-2)Gal(b1-3)GlcNAc(b1-2)Man(a1-6)]Man(b1-4)GlcNAc(b1-4)[Fuc(a1-6)]GlcNAc
# Outline: as §1
# [4] = molecular target: Fuc(a1-2)Gal(b1-4)GlcNAc(b1-6)GalNAc
# Outline: as §1
# Fuc(a1-2)Gal6S(b1-4)Glc = molecular target: Fuc(a1-2)Gal6S(b1-4)Glc
# Outline: as §1
# [5] = molecular target: Fuc(a1-2)[Gal(a1-3)]Gal(b1-4)GlcNAc(b1-3)GalNAc
# Outline: as §1
# [6] = molecular target: Fuc(a1-3)[Gal(b1-4)]GlcNAc6S
# Outline: as §1
# Fuc(a1-4)GlcNAc = molecular target: Fuc(a1-4)GlcNAc
# Outline: as §1
# Gal(a1-3)Gal(b1-3)GlcNAc = molecular target: Gal(a1-3)Gal(b1-3)GlcNAc
# Outline: as §1
# [7] = molecular target: Gal(a1-3)Gal(b1-4)[Fuc(a1-3)]GlcNAc
# Outline: as §1
# [8] = molecular target: Gal(a1-3)Gal(b1-4)[Fuc(a1-3)]GlcNAc(b1-2)Man(a1-3)[Gal(a1-3)Gal(b1-4)[Fuc(a1-3)]GlcNAc(b1-2)Man(a1-6)]Man(b1-4)GlcNAc(b1-4)GlcNAc
# Outline: as §1
# [9] = molecular target: Gal(a1-3)[Gal(a1-4)]Gal(b1-4)GlcNAc
# Outline: as §1
# Gal(a1-4)Gal(b1-4)Glc = molecular target: Gal(a1-4)Gal(b1-4)Glc
# Outline: as §1
# Gal(b1-3)Gal = molecular target: Gal(b1-3)Gal
# Outline: as §1
# [10] = molecular target: Gal(b1-3)GalNAc(b1-3)Gal(a1-4)Gal(b1-4)Glc
# Outline: as §1
# [11] = molecular target: Gal(b1-3)GalNAc(b1-4)[Neu5Ac(a2-3)]Gal(b1-4)Glc
# Outline: as §1
# [12] = molecular target: Gal(b1-3)GlcNAc(b1-3)GalNAc
# Outline: as §1
# [13] = molecular target: Gal(b1-3)[Neu5Ac(a2-6)]GalNAc
# Outline: as §1
# [14] = molecular target: Gal(b1-3)[Neu5Ac(a2-6)]GlcNAc(b1-4)Gal(b1-4)Glc
# Outline: as §1
# [15] = molecular target: Gal(b1-3)[Neu5Ac(b2-6)]GalNAc
# Outline: as §1
# [16] = molecular target: Gal(b1-4)GlcNAc(b1-2)Man(a1-3)[Gal(b1-4)GlcNAc(b1-2)Man(a1-6)]Man(b1-4)GlcNAc(b1-4)GlcNAc
# Outline: as §1
# [17] = molecular target: Gal(b1-4)GlcNAc(b1-2)Man(a1-6)[GlcNAc(b1-2)Man(a1-3)]Man(b1-4)GlcNAc(b1-4)GlcNAc
# Outline: as §1
# [18] = molecular target: Gal(b1-4)GlcNAc(b1-3)Gal(b1-4)GlcNAc(b1-3)Gal(b1-4)GlcNAc(b1-3)Gal(b1-4)GlcNAc(b1-3)Gal(b1-4)GlcNAc(b1-3)Gal(b1-4)GlcNAc(b1-2)Man(a1-3)[Gal(b1-4)GlcNAc(b1-3)Gal(b1-4)GlcNAc(b1-3)Gal(b1-4)GlcNAc(b1-3)Gal(b1-4)GlcNAc(b1-3)Gal(b1-4)GlcNAc(b1-3)Gal(b1-4)GlcNAc(b1-2)Man(a1-6)]Man(b1-4)GlcNAc(b1-4)GlcNAc
# Outline: as §1
# [19] = molecular target: Gal(b1-4)GlcNAc(b1-3)[Gal(b1-4)GlcNAc(b1-6)]Gal(b1-4)GlcNAc
# Outline: as §1
# [20] = molecular target: Gal(b1-4)GlcNAc(b1-6)GalNAc
# Outline: as §1
# Gal(b1-6)Gal = molecular target: Gal(b1-6)Gal
# Outline: as §1
# [21] = molecular target: Gal3S(b1-3)[Fuc(a1-4)]GlcNAc
# Outline: as §1
# Gal3S4S(b1-4)GlcNAc = molecular target: Gal3S4S(b1-4)GlcNAc
# Outline: as §1
# Gal3S6S(b1-4)GlcNAc = molecular target: Gal3S6S(b1-4)GlcNAc
# Outline: as §1
# Gal6P(b1-4)GlcNAc = molecular target: Gal6P(b1-4)GlcNAc
# Outline: as §1
# GalNAc(a1-3)GalNAc = molecular target: GalNAc(a1-3)GalNAc
# Outline: as §1
# [22] = molecular target: GalNAc(a1-3)GalNAc(b1-3)Gal(a1-4)Gal(b1-4)GlcNAc
# Outline: as §1
# [23] = molecular target: GlcNAc(b1-2)[GlcNAc(b1-4)]Man(a1-3)[GlcNAc(b1-4)][GlcNAc(b1-2)Man(a1-6)]Man(b1-4)GlcNAc(b1-4)GlcNAc
# Outline: as §1
# [24] = molecular target: GlcNAc(b1-3)Gal(b1-4)GlcNAc(b1-6)[GlcNAc(b1-3)Gal(b1-3)]GalNAc
# Outline: as §1
# [25] = molecular target: Kdn(a2-3)Gal(b1-4)[Fuc(a1-3)]GlcNAc
# Outline: as §1
# [26] = molecular target: Man(a1-2)Man(a1-2)Man(a1-3)Man
# Outline: as §1
# [27] = molecular target: Man(a1-2)Man(a1-2)Man(a1-6)[Man(a1-3)]Man
# Outline: as §1
# [28] = molecular target: Man(a1-3)[Man(a1-6)]Man(a1-6)[Man(a1-3)]Man
# Outline: as §1
# [29] = molecular target: Neu5Ac(a2-3)Gal(b1-3)GlcNAc(b1-6)GalNAc
# Outline: as §1
# [30] = molecular target: Neu5Ac(a2-3)Gal(b1-4)GlcNAc(b1-2)[Neu5Ac(a2-3)Gal(b1-4)GlcNAc(b1-4)]Man(a1-3)[GlcNAc(b1-4)][Neu5Ac(a2-3)Gal(b1-4)GlcNAc(b1-2)[Neu5Ac(a2-3)Gal(b1-4)GlcNAc(b1-6)]Man(a1-6)]Man(b1-4)GlcNAc(b1-4)GlcNAc
# Outline: as §1
# [31] = molecular target: Neu5Ac(a2-3)Gal(b1-4)GlcNAc(b1-2)[Neu5Ac(a2-3)Gal(b1-4)GlcNAc(b1-6)]Man(a1-6)[Neu5Ac(a2-3)Gal(b1-4)GlcNAc(b1-2)Man(a1-3)]Man(b1-4)GlcNAc(b1-4)GlcNAc
# Outline: as §1
# [32] = molecular target: Neu5Ac(a2-3)Gal(b1-4)GlcNAc(b1-3)Gal(b1-4)GlcNAc(b1-3)Gal(b1-4)GlcNAc
# Outline: as §1
# [33] = molecular target: Neu5Ac(a2-3)Gal(b1-4)GlcNAc(b1-3)Gal(b1-4)GlcNAc(b1-3)[Neu5Ac(a2-3)Gal(b1-4)GlcNAc(b1-3)Gal(b1-4)GlcNAc(b1-6)]GalNAc
# Outline: as §1
# [34] = molecular target: Neu5Ac(a2-3)Gal(b1-4)GlcNAc6S
# Outline: as §1
# [35] = molecular target: Neu5Ac(a2-3)Gal(b1-4)[Fuc(a1-3)]GlcNAc6S
# Outline: as §1
# [36] = molecular target: Neu5Ac(a2-6)Gal(b1-4)GlcNAc(b1-2)Man(a1-3)[Neu5Ac(a2-6)Gal(b1-4)GlcNAc(b1-2)Man(a1-6)]Man(b1-4)GlcNAc(b1-4)GlcNAc
# Outline: as §1
# [37] = molecular target: Neu5Ac(a2-6)Gal(b1-4)GlcNAc(b1-2)Man(a1-6)[Gal(b1-4)GlcNAc(b1-2)Man(a1-3)]Man(b1-4)GlcNAc(b1-4)GlcNAc
# Outline: as §1
# [38] = molecular target: Neu5Ac(a2-6)Gal(b1-4)GlcNAc(b1-2)Man(a1-6)[GlcNAc(b1-2)Man(a1-3)]Man(b1-4)GlcNAc(b1-4)GlcNAc
# Outline: as §1
# [39] = molecular target: Neu5Ac(a2-6)Gal(b1-4)GlcNAc(b1-2)[Neu5Ac(a2-6)Gal(b1-4)GlcNAc(b1-4)]Man(a1-3)[GlcNAc(b1-4)][Neu5Ac(a2-6)Gal(b1-4)GlcNAc(b1-2)[Neu5Ac(a2-6)Gal(b1-4)GlcNAc(b1-6)]Man(a1-6)]Man(b1-4)GlcNAc(b1-4)GlcNAc
# Outline: as §1
# Neu5Ac(a2-6)GalNAc = molecular target: Neu5Ac(a2-6)GalNAc
# Outline: as §1
# [40] = molecular target: Neu5Ac(a2-6)GalNAc(b1-4)GlcNAc
# Outline: as §1
# [41] = molecular target: Neu5Ac(a2-6)GalNAc(b1-4)GlcNAc6S
# Outline: as §1
# [42] = molecular target: Neu5Ac(a2-8)Neu5Ac(a2-3)Gal(b1-4)GlcNAc
# Outline: as §1
# [43] = molecular target: Neu5Ac(a2-8)Neu5Ac(a2-8)Neu5Ac(a2-3)[Gal(b1-3)GalNAc(b1-4)]Gal(b1-4)Glc
# Outline: as §1
# [44] = molecular target: Neu5Gc(a2-3)Gal(b1-4)GlcNAc
# Outline: as §1
# [45] = molecular target: Neu5Gc(a2-8)Neu5Ac(a2-3)Gal(b1-4)GlcNAc
# Outline: as §1
# [46] = molecular target: Neu5Gc(a2-8)Neu5Gc(a2-6)Gal(b1-4)GlcNAc
# Outline: as §1
binder,measurement,setting,value
"DCIR1 (Mus musculus), Q9QZ15 (protein) MASEITYAEVKFKNESNSLHTYSESPAAPREKPIRDLRKPGSPSLLLTSLMLLLLLLAITFLVAFIIYFQKYSQLLEEKKAAKNIMHNELNCTKSVSPMEDKVWSCCPKDWRLFGSHCYLVPTVSSSASWNKSEENCSRMGAHLVVIQSQEEQDFITGILDTHAAYFIGLWDTGHRQWQWVDQTPYEESITFWHNGEPSSGNEKCATIIYRWKTGWGWNDISCSLKQKSVCQMKKINL",glycan array binding signal (z-score),[1],0.031
same,glycan array binding signal (z-score),[2],3.31
same,glycan array binding signal (z-score),[3],3.05
same,glycan array binding signal (z-score),[4],3.97
same,glycan array binding signal (z-score),Fuc(a1-2)Gal6S(b1-4)Glc,1.87
same,glycan array binding signal (z-score),[5],-0.604
same,glycan array binding signal (z-score),[6],1.43
same,glycan array binding signal (z-score),Fuc(a1-4)GlcNAc,-0.807
same,glycan array binding signal (z-score),Gal(a1-3)Gal(b1-3)GlcNAc,7.14
same,glycan array binding signal (z-score),[7],-0.171
same,glycan array binding signal (z-score),[8],2.31
same,glycan array binding signal (z-score),[9],3.21
same,glycan array binding signal (z-score),Gal(a1-4)Gal(b1-4)Glc,0.74
same,glycan array binding signal (z-score),Gal(b1-3)Gal,-0.894
same,glycan array binding signal (z-score),[10],0.592
same,glycan array binding signal (z-score),[11],2.65
same,glycan array binding signal (z-score),[12],-0.841
same,glycan array binding signal (z-score),[13],-0.767
same,glycan array binding signal (z-score),[14],3.38
same,glycan array binding signal (z-score),[15],-0.696
same,glycan array binding signal (z-score),[16],-0.217
same,glycan array binding signal (z-score),[17],0.904
same,glycan array binding signal (z-score),[18],-0.907
same,glycan array binding signal (z-score),[19],-0.693
same,glycan array binding signal (z-score),[20],1.01
same,glycan array binding signal (z-score),Gal(b1-6)Gal,-0.786
same,glycan array binding signal (z-score),[21],-0.369
same,glycan array binding signal (z-score),Gal3S4S(b1-4)GlcNAc,-0.376
same,glycan array binding signal (z-score),Gal3S6S(b1-4)GlcNAc,0.218
same,glycan array binding signal (z-score),Gal6P(b1-4)GlcNAc,-0.489
same,glycan array binding signal (z-score),GalNAc(a1-3)GalNAc,-0.78
same,glycan array binding signal (z-score),[22],2.31
same,glycan array binding signal (z-score),[23],-0.101
same,glycan array binding signal (z-score),[24],-0.947
same,glycan array binding signal (z-score),[25],2.92
same,glycan array binding signal (z-score),[26],-0.962
same,glycan array binding signal (z-score),[27],4.44
same,glycan array binding signal (z-score),[28],0.267
same,glycan array binding signal (z-score),[29],0.265
same,glycan array binding signal (z-score),[30],-0.887
same,glycan array binding signal (z-score),[31],0.375
same,glycan array binding signal (z-score),[32],-0.844
same,glycan array binding signal (z-score),[33],1.36
same,glycan array binding signal (z-score),[34],0.145
same,glycan array binding signal (z-score),[35],-0.532
same,glycan array binding signal (z-score),[36],-0.079
same,glycan array binding signal (z-score),[37],-0.16
same,glycan array binding signal (z-score),[38],2.04
same,glycan array binding signal (z-score),[39],-0.823
same,glycan array binding signal (z-score),Neu5Ac(a2-6)GalNAc,2.86
same,glycan array binding signal (z-score),[40],-0.517
same,glycan array binding signal (z-score),[41],-0.058
same,glycan array binding signal (z-score),[42],-1.1
same,glycan array binding signal (z-score),[43],2.88
same,glycan array binding signal (z-score),[44],-0.678
same,glycan array binding signal (z-score),[45],-1.04
same,glycan array binding signal (z-score),[46],-0.802
